In PubChem BioAssay:
Active and inactive are the calls of the source.

What was measured:
[1] = test system: Plasmodium falciparum Sir2 (PF13_0152, Sir2A); assay: pfSir2 binders on small-molecule microarrays, primary screen, biochemical, small-molecule microarray, 635 nm fluorescence (AID 1098); details: small-molecule microarray binding, fluorescence 635 nm; higher = more signal;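 further: score merges spot fluorescence intensity with its signal-to-noise ratio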
[2] = small-molecule microarray binders of probe aDKK1, primary screen, biochemical, biotinylated probe, 635/667 nm fluorescence (AID 1099); details: higher = more signal;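 further: score merges 667nm spot fluorescence with signal to noise across triplicate slides; reference of the scale not given here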
[3] = small-molecule microarray binders of probe aCHRDL2, primary screen, biochemical, biotinylated probe, 635/667 nm fluorescence (AID 1100); details: higher = more signal
[4] = splicing luciferase reporter signal modulators, primary screen, spliceosome inhibition project, cell-based, HEK293, splice +/- reporter (AID 1101); details: luminescence, 24 h, higher = more signal, called active from +8 up or from −8 down;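 further: HEK293 cells carrying a splicing-competent luciferase reporter gene; test concentration not given here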
[5] = target: Fibroblast growth factor 10 (Homo sapiens) (UniProt O15520); assay: FGF10 binders on small-molecule microarrays, primary screen, biochemical, small-molecule microarray, 635 nm fluorescence (AID 1102); details: FGF10 binding, fluorescence 635 nm, higher = more signal
Fibroblast growth factor 10 (Homo sapiens), sequence (O15520 whole entry, looked up): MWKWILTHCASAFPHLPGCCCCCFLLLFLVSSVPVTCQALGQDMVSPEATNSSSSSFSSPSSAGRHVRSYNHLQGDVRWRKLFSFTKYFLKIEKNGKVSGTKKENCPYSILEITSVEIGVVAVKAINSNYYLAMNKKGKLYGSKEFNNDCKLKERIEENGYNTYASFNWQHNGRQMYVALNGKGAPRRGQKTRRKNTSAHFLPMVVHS

[6] = test system: glycogen synthase kinase-3 (GSK3A per assay name; protocol says GSK3B); assay: GSK3 binders on small-molecule microarrays, primary screen, biochemical, small-molecule microarray, 635 nm fluorescence, GSK3A (AID 1103); details: small-molecule microarray binding, fluorescence 635 nm; higher = more signal; further: the record names both GSK3A and GSK3B
[7] = target: Epidermal growth factor receptor (Homo sapiens) (UniProt P00533); assay: EGFR binders on small-molecule microarrays, primary screen, biochemical, small-molecule microarray, 635 nm fluorescence (AID 1104); details: EGFR binding, higher = more signal;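 further: score merges 667 nm emission intensity with spot signal to noise over triplicate slides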
Epidermal growth factor receptor (Homo sapiens), sequence (P00533 whole entry, looked up): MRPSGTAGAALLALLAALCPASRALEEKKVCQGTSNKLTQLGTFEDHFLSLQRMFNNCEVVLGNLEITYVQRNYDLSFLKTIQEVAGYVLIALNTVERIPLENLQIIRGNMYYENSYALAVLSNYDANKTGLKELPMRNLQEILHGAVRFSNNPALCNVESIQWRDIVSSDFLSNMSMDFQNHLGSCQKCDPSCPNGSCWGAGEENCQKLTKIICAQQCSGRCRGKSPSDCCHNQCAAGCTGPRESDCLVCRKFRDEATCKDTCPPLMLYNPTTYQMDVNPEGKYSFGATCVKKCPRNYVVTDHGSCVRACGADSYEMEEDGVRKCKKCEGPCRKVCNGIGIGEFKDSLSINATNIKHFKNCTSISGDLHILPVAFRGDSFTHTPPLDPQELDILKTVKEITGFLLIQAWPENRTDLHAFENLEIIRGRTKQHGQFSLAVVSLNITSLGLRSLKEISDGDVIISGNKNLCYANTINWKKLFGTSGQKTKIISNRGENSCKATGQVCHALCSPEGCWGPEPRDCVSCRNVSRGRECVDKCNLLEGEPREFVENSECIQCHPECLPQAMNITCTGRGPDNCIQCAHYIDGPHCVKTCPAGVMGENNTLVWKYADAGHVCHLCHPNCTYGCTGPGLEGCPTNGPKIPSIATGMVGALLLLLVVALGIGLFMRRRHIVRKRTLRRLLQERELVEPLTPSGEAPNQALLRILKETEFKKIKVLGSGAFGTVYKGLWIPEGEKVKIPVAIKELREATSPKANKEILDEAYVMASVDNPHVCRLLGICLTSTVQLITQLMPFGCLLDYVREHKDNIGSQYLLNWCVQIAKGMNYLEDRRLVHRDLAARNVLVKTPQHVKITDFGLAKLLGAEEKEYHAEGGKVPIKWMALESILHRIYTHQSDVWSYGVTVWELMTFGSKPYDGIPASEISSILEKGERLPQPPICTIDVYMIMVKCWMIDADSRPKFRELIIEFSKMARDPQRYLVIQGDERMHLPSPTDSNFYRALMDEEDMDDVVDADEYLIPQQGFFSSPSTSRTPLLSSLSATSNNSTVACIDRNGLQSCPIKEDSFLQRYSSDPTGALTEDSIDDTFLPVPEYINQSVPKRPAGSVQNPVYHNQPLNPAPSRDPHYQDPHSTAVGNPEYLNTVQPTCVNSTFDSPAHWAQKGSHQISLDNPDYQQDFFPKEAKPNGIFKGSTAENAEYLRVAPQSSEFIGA

[8] = target: Follistatin-related protein 3 (Homo sapiens) (UniProt O95633); assay: FSTL3 binders on small-molecule microarrays, primary screen, biochemical, small-molecule microarray, 635 nm fluorescence (AID 1105); details: FSTL3 binding, higher = more signal;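 further: score merges emission near 667 nm and signal to noise per printed spot across three slides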
Follistatin-related protein 3 (Homo sapiens), sequence (O95633 whole entry, looked up): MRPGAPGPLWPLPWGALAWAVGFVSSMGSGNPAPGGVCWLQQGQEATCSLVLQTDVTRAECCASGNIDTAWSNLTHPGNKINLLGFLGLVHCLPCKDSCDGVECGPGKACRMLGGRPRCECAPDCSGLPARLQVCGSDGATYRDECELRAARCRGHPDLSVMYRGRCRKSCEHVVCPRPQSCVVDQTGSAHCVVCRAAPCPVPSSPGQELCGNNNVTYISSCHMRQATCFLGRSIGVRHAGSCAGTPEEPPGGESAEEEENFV

[9] = target: Dickkopf-related protein 1 (Homo sapiens) (UniProt O94907); assay: DKK1 binders on small-molecule microarrays, primary screen, biochemical, small-molecule microarray, 635 nm fluorescence scan (AID 1106); details: DKK1 binding, higher = more signal;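 further: score merges emission near 667 nm with signal to noise over three replicate slides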
Dickkopf-related protein 1 (Homo sapiens), sequence (O94907 whole entry, looked up): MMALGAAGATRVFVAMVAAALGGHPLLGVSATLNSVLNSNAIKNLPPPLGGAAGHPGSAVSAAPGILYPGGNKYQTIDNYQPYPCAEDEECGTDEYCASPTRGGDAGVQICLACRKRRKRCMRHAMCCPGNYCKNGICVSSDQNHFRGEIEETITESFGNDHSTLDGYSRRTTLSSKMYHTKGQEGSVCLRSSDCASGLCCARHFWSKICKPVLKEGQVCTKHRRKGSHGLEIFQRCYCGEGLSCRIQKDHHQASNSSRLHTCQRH

[10] = test system: Inhibin beta A chain (activin A); assay: INHBA (activin A) binders on microarrays, primary screen, biochemical, small-molecule microarray, 635 nm fluorescence scan (AID 1107); details: small-molecule microarray binding, higher = more signal;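 further: mouse activin A protein probed at 4.33 µg/mL on printed slides; score merges bound-protein fluorescence near 667 nm with spot signal-to-noise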

SMILES: C=CCOC(=O)[C@@H]1[C@H]2C(=O)O[C@H](c3ccccc3)[C@H](c3ccccc3)N2[C@H](c2ccc(OCCOC(=O)[C@H]3C[C@H]4C(=O)N[C@@H](CC(C)C)C(=O)N4[C@H]3c3cccc(OCCO)c3)cc2)[C@@]12C(=O)Nc1ccc(I)cc12
- composite z-score [1]: 1.41
- composite z-score [2]: 0.169
- composite z-score [3]: -0.135
- z-score [4]: -0.835 (inactive)
- composite z-score [5]: 1.23
- composite z-score [6]: 1.32
- composite z-score [7]: 0.694
- composite z-score [8]: 1.25
- composite z-score [9]: 0.836
- composite z-score [10]: 0.255

SMILES: COCCOC(=O)N1C(=O)[C@@]2(c3cc(C#CC4=CCCCC4)ccc31)[C@H](c1ccc(OCCO)cc1)N1[C@H](c3ccccc3)[C@H](c3ccccc3)OC(=O)[C@H]1[C@@H]2C(=O)Nc1nc2ccccc2s1
- composite z-score [1]: 0.581
- composite z-score [2]: 0.0643
- composite z-score [3]: 0.153
- z-score [4]: -0.831 (inactive)
- composite z-score [5]: 1.08
- composite z-score [6]: 1.29
- composite z-score [7]: 0.287
- composite z-score [8]: 1.12
- composite z-score [9]: 0.521
- composite z-score [10]: 0.462

SMILES: CCCCN1CC=CC23O[C@@H]4/C=C\CCCOC(=O)C4[C@H]2C(=O)N(C(C)CO)[C@@H]3C1=O (stereo not given in full)
- composite z-score [1]: 1.62
- composite z-score [2]: -0.292
- composite z-score [3]: -0.305
- z-score [4]: -0.577 (inactive)
- composite z-score [5]: -0.319
- composite z-score [6]: -0.969
- composite z-score [7]: -0.154
- composite z-score [8]: -0.43
- composite z-score [9]: 0.326
- composite z-score [10]: 0.788

SMILES: O=C1O[C@@H](c2ccccc2)[C@@H](c2ccccc2)N2[C@@H](c3ccc(O)cc3)[C@]3(C(=O)Nc4ccccc43)[C@@H](C(=O)N3CCCCCCC3)[C@H]12
- composite z-score [1]: 2.02
- composite z-score [2]: 2.5
- composite z-score [3]: 1.53
- z-score [4]: -1.29 (inactive)
- composite z-score [5]: 1.03
- composite z-score [6]: 1.32
- composite z-score [7]: 1.27
- composite z-score [8]: 1.58
- composite z-score [9]: 1.56
- composite z-score [10]: 1.98

SMILES: COc1ccc(C(=O)Nc2cccc(CN3C(=O)[C@@]4(O[C@@H](CC(=O)N5Cc6ccccc6C[C@H]5CO)[C@H]([Si](C)(C)c5ccc(OC)cc5)[C@H]4C)c4ccccc43)c2)cc1
- composite z-score [1]: 1.42
- composite z-score [2]: -0.287
- composite z-score [3]: -0.0642
- z-score [4]: -1.14 (inactive)
- composite z-score [5]: 0.639
- composite z-score [6]: 0.363
- composite z-score [7]: 0.978
- composite z-score [8]: 1.24
- composite z-score [9]: 1.11
- composite z-score [10]: 0.551

SMILES: CC(C)CNC(=O)[C@@]1(C)c2ccccc2C(=O)N(C(C)C)[C@H]1c1ccc(CO)cc1
- composite z-score [1]: 1.09
- composite z-score [2]: 0.0084
- composite z-score [3]: 0.567
- z-score [4]: -0.0251 (inactive)
- composite z-score [5]: -1.42
- composite z-score [6]: -1.29
- composite z-score [7]: -0.741
- composite z-score [8]: -0.542
- composite z-score [9]: -0.854
- composite z-score [10]: 1.26

SMILES: C=CC[C@@]1(C(=O)NCc2ccccc2)N=C(c2ccc(OCCCO)cc2)O[C@@H]1c1ccccc1CN=[N+]=[N-]
- composite z-score [1]: 1.1
- composite z-score [2]: 0.9
- composite z-score [3]: 0.953
- z-score [4]: 0.147 (inactive)
- composite z-score [5]: 1.15
- composite z-score [6]: 0.0389
- composite z-score [7]: -0.282
- composite z-score [8]: 0.849
- composite z-score [9]: 0.0805
- composite z-score [10]: 0.835

SMILES: CC(C)N1C(=O)c2ccccc2[C@](C)(C(=O)NCCCN(C)C)[C@@H]1c1ccc(CO)cc1
- composite z-score [1]: 0.928
- composite z-score [2]: 0.466
- composite z-score [3]: 0.665
- z-score [4]: -0.297 (inactive)
- composite z-score [5]: -0.543
- composite z-score [6]: 1.4
- composite z-score [7]: -0.968
- composite z-score [8]: -0.749
- composite z-score [9]: -1.78
- composite z-score [10]: 0.814

SMILES: CCCCC(=O)N(Cc1ccccc1F)[C@@H]1CC(C(=O)NCCO)=C[C@H](Oc2c(I)cc(CO)cc2OC)[C@H]1O
- composite z-score [1]: 1.09
- composite z-score [2]: -0.22
- composite z-score [3]: -0.327
- z-score [4]: -0.0457 (inactive)
- composite z-score [5]: 1.46
- composite z-score [6]: 1.34
- composite z-score [7]: 0.91
- composite z-score [8]: 1.13
- composite z-score [9]: 1.96
- composite z-score [10]: 0.535

SMILES: O=C1NC(=O)C2C1C=CC(C(O)c1cccs1)N2Nc1ccccn1 (stereo not given)
- composite z-score [1]: 0.809
- composite z-score [2]: 0.53
- composite z-score [3]: 0.601
- z-score [4]: 0.566 (inactive)
- composite z-score [5]: 0.797
- composite z-score [6]: 0.182
- composite z-score [7]: 0.727
- composite z-score [8]: 0.292
- composite z-score [9]: 0.283
- composite z-score [10]: 0.538

SMILES: CC(C)N1C(=O)c2ccccc2[C@](C)(C(=O)NC2CC2)[C@@H]1c1ccc(CO)cc1
- composite z-score [1]: 0.173
- composite z-score [2]: 0.0976
- composite z-score [3]: 0.151
- z-score [4]: -0.0713 (inactive)
- composite z-score [5]: 0.13
- composite z-score [6]: 0.821
- composite z-score [7]: -0.415
- composite z-score [8]: 0.507
- composite z-score [9]: 0.33
- composite z-score [10]: 0.926

SMILES: C=CCC(OC(C)=O)[C@@H]1[C@@H](N(Cc2cc3ccccc3o2)C(=O)c2cccc3ccccc23)c2cc(OCCCO)ccc2N1C(=O)Cc1ccc2ccccc2c1 (stereo not given in full)
- composite z-score [1]: 0.53
- composite z-score [2]: 0.224
- composite z-score [3]: 0.471
- z-score [4]: -0.904 (inactive)
- composite z-score [5]: 0.0259
- composite z-score [6]: -0.925
- composite z-score [7]: -0.221
- composite z-score [8]: 0.0969
- composite z-score [9]: -0.0207
- composite z-score [10]: 1.02

SMILES: C=C(CCCC)/C(=C/C[C@@H](OC(=O)c1ccncc1)c1ccc(CO)o1)c1cc(C(=O)OC)ccc1OC
- composite z-score [1]: 1.5
- composite z-score [2]: 0.0296
- composite z-score [3]: -0.363
- z-score [4]: 0.674 (inactive)
- composite z-score [5]: 0.833
- composite z-score [6]: 1.31
- composite z-score [7]: 0.669
- composite z-score [8]: 1.03
- composite z-score [9]: 0.744
- composite z-score [10]: 0.775

SMILES: COCCOC(=O)N1C(=O)[C@@]2(c3cc(C#CCCO)ccc31)[C@H](c1ccc(O)cc1)N1[C@H](c3ccccc3)[C@H](c3ccccc3)OC(=O)[C@H]1[C@@H]2C(=O)N1CCCCCCC1
- composite z-score [1]: 1.4
- composite z-score [2]: 1.51
- composite z-score [3]: 0.885
- z-score [4]: 0.242 (inactive)
- composite z-score [5]: 1.13
- composite z-score [6]: 1.26
- composite z-score [7]: 0.483
- composite z-score [8]: 1.39
- composite z-score [9]: 0.771
- composite z-score [10]: 1.59

SMILES: COc1ccc([Si](C)(C)[C@@H]2[C@@H](CC(=O)N3Cc4ccccc4C[C@H]3CO)O[C@]3(C(=O)N(Cc4cccc(N5C(=O)COc6ccccc65)c4)c4ccccc43)[C@H]2C)cc1
- composite z-score [1]: 0.321
- composite z-score [2]: 0.542
- composite z-score [3]: -0.602
- z-score [4]: -1.82 (inactive)
- composite z-score [5]: 0.904
- composite z-score [6]: 0.901
- composite z-score [7]: 0.925
- composite z-score [8]: 1.13
- composite z-score [9]: 1.01
- composite z-score [10]: 0.729

SMILES: O=C(NCC(O)CO)[C@@]1(Cc2ccccc2)N=C(c2ccc(OCCCO)cc2)O[C@H]1c1ccccc1 (stereo not given in full)
- composite z-score [1]: 0.616
- composite z-score [2]: 1.15
- composite z-score [3]: 1.36
- z-score [4]: -0.395 (inactive)
- composite z-score [5]: 0.698
- composite z-score [6]: 0.591
- composite z-score [7]: -1.2
- composite z-score [8]: -0.378
- composite z-score [9]: -0.72
- composite z-score [10]: 0.661

SMILES: OCCCc1cc[n+](Cc2cccc(OC(F)(F)F)c2)cc1
- composite z-score [1]: 1.67
- composite z-score [2]: 0.237
- composite z-score [3]: 0.526
- z-score [4]: -0.109 (inactive)
- composite z-score [5]: 0.0895
- composite z-score [6]: 0.873
- composite z-score [7]: 0.0648
- composite z-score [8]: 1.03
- composite z-score [9]: 0.346
- composite z-score [10]: 1.14

SMILES: O=C1O[C@H](c2ccccc2)[C@H](c2ccccc2)N2[C@H]1[C@@H](C(=O)NC[C@H](O)c1ccccc1)[C@]1(C(=O)Nc3ccc(C#CC4(O)CCCCCC4)cc31)[C@H]2c1ccccc1OCCO
- composite z-score [1]: 1.51
- composite z-score [2]: -0.26
- composite z-score [3]: -0.313
- z-score [4]: -1.11 (inactive)
- composite z-score [5]: 1.17
- composite z-score [6]: 1.16
- composite z-score [7]: -0.028
- composite z-score [8]: 0.948
- composite z-score [9]: 0.178
- composite z-score [10]: 0.048

SMILES: O=C1OCCC/C=C\[C@H]2OC34C=CCN(Cn5nnc6ccccc65)C(=O)[C@H]3N(CCCO)C(=O)[C@@H]4C12 (stereo not given in full)
- composite z-score [1]: 0.649
- composite z-score [2]: -0.282
- composite z-score [3]: 0.741
- z-score [4]: 0.288 (inactive)
- composite z-score [5]: -1.34
- composite z-score [6]: -0.556
- composite z-score [7]: -1.43
- composite z-score [8]: -0.921
- composite z-score [9]: -1.16
- composite z-score [10]: -0.0648

SMILES: COc1c(C)cc(-c2cc3c(c(-c4ccccc4)n2)[Si](C(C)C)(C(C)C)O[C@H]3c2ccccc2)cc1C
- composite z-score [1]: -0.14
- composite z-score [2]: -0.16
- composite z-score [3]: -0.327
- z-score [4]: 0.139 (inactive)
- composite z-score [5]: 0.397
- composite z-score [6]: 0.02
- composite z-score [7]: 0.0111
- composite z-score [8]: 0.168
- composite z-score [9]: 0.211
- composite z-score [10]: 0.0244

SMILES: CN1C(=O)C2C(C1=O)C1C=C(c3ccc(CO)cc3)C2C(C2CC2)N1Cc1sc2ccccc2c1Cl (stereo not given)
- composite z-score [1]: 0.924
- composite z-score [2]: -0.197
- composite z-score [3]: 0.82
- z-score [4]: 0.254 (inactive)
- composite z-score [5]: 1.25
- composite z-score [6]: 1.33
- composite z-score [7]: 0.291
- composite z-score [8]: 0.989
- composite z-score [9]: 0.473
- composite z-score [10]: 0.74
